In all, about 68,000 sequences were measured (“fluorescence intensity (a.u.)”: median about 9,100, highest 2% from about 16,000 on). The full list was thinned out, with the highest values kept by preference.
Biological target: OsWRKY34 (Oryza sativa, UniProt Q0JBA9 1-250)
Test: protein-binding microarray (RPBM); PBS, 2% BSA, 51.3 ng/ul salmon testes DNA, 50 uM zinc acetate, 200 nM TF, 25 C, 1 h; high values mean tight binding
Details: protein: recombinant; tags: N-terminal polyhistidine and DsRed monomer fusion (pET32a); label: CyDye5-dUTP incorporated in the synthesized complementary strand; 3' TTTTT single-stranded linker to array surface; dsDNA, one strand shown
In short: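 Ni–NTA purification followed expression in E. coli BL21-CodonPlus of transcription factors fused N-terminally to a polyhistidine tag and DsRed. At 200 nM in PBS with 2% BSA, salmon testes DNA and 50 µM zinc acetate, the protein was incubated for 1 h at 25 °C with a custom Agilent array that had been primer-extended with Cy5-dUTP and blocked with 2% BSA. After washing, the array was read on an Axon 4000B scanner. The binding signal is per-feature fluorescence intensity in arbitrary units.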

Sequence of OsWRKY34 (Q0JBA9 entry or part of it): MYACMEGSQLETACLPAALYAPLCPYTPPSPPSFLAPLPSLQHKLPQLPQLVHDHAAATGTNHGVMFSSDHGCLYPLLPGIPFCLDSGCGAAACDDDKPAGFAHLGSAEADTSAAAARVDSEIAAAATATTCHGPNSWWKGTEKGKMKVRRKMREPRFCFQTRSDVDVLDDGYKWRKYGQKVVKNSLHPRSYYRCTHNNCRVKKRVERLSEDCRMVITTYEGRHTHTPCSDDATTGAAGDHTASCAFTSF

Sequence	binding signal
CGGAGGGAGGCGGAGGCGGTGGTGGTGGTGGTGGTGCCGGCGGAGTCACCTAGTGCAG	12500 fluorescence intensity (a.u.)
AACGGTACCATCACCATCATTTATCATGGGCACAACTTGCCGGAGTCACCTAGTGCAG	8810 fluorescence intensity (a.u.)
GTCTTTTGGTGGGTGGGAAATCACTTCCATTTCCCATTAGCGGAGTCACCTAGTGCAG	11300 fluorescence intensity (a.u.)
CCTATTCTAACACTGACGGGTGGGTCTCACAGGGTGACTCCGGAGTCACCTAGTGCAG	16900 fluorescence intensity (a.u.)
ATTCTGTAACCCGCTGCGGGCAACGGCCGGACGTGCAATCCGGAGTCACCTAGTGCAG	9630 fluorescence intensity (a.u.)
ATATTTAAAAAAGTCAACGGCGTCAAACATTTTGAGATAGCGGAGTCACCTAGTGCAG	9320 fluorescence intensity (a.u.)
TATATATTGTTTTTTTTTACGTTGTTGGTTCCGGATGTGACGGAGTCACCTAGTGCAG	9930 fluorescence intensity (a.u.)
GTTCTCGATGTGTTCTAAAATTTTGTTGTTTATAATTTTTCGGAGTCACCTAGTGCAG	8190 fluorescence intensity (a.u.)
TGTTAGTATTAGGGTGCTTTTGGGTTTGGGGTTTCTGCCACGGAGTCACCTAGTGCAG	24200 fluorescence intensity (a.u.)
CAGCCCGCCGCCCCGCCCCGCCCCGCCGCAGGTCATTGACCGGAGTCACCTAGTGCAG	16400 fluorescence intensity (a.u.)
TTCTTCCCAGCCAGTGTTCCTAGTATCCATTCTCTCTCAACGGAGTCACCTAGTGCAG	9850 fluorescence intensity (a.u.)
TGTATTTGACTGTTACTGCTTTTGGATTTTGTTTCATTTTCGGAGTCACCTAGTGCAG	17500 fluorescence intensity (a.u.)
ATACCGCCTATTTGCCACTCGTTTTTCTTCTCTTGGGCCGCGGAGTCACCTAGTGCAG	18700 fluorescence intensity (a.u.)
TTTTTCTTTTCTTTTTTGCTTTTGAATTGTGGGGTTGTAACGGAGTCACCTAGTGCAG	8790 fluorescence intensity (a.u.)
CGTTTTTTAATAGATGACGCCGTTGACTTTTTCTCACATGCGGAGTCACCTAGTGCAG	31400 fluorescence intensity (a.u.)
GTCCGCATCTCATCCTTCCGCAAGTCCGTATCTCATCCCTCGGAGTCACCTAGTGCAG	10400 fluorescence intensity (a.u.)
GAACTTTTCCTGGATGGTGATCCTTCTTTTGGCCTTCTTTCGGAGTCACCTAGTGCAG	10500 fluorescence intensity (a.u.)
ATACTAGTCCATTCGAGTTGAAACGTTCAGTGAACAGCTACGGAGTCACCTAGTGCAG	8030 fluorescence intensity (a.u.)
CTCCCTCGTCTTTCTGCTGGCCACCACCCTCCCCGTCTTCCGGAGTCACCTAGTGCAG	12300 fluorescence intensity (a.u.)
TTCCTGTGTTTTGCAATCCGCTGTTTTACACTTACATTCCCGGAGTCACCTAGTGCAG	17300 fluorescence intensity (a.u.)
GTTTCAGGTTTTTGCAGCCAACAGTTTTGCTGATTTTTTACGGAGTCACCTAGTGCAG	9480 fluorescence intensity (a.u.)
CTCAGTCGACCAATCGTTGATCGCCACGTCGGCTGTTCTTCGGAGTCACCTAGTGCAG	8350 fluorescence intensity (a.u.)

Sequence	binding signal
TTGGTCGCATTTCGGGTGGTGGTGGTGGTGGTGGTGGTGGCGGAGTCACCTAGTGCAG	13200 fluorescence intensity (a.u.)
AAAGCCGTCGTATTGTCATCCGCCGCTCGCTGACTCATTCCGGAGTCACCTAGTGCAG	8310 fluorescence intensity (a.u.)
GATTTAGAGTTGGAGTCAGTCGGTTTGACCAGCCACATGCCGGAGTCACCTAGTGCAG	8690 fluorescence intensity (a.u.)
TCATATGGGTTGGTGTATGTGTATTGTGAGTCTGTGTTTGCGGAGTCACCTAGTGCAG	8300 fluorescence intensity (a.u.)
GGGTGTTATGAGTTGTGTTTGCTGTAGCTTGTCAGCTGTTCGGAGTCACCTAGTGCAG	10600 fluorescence intensity (a.u.)
AAGTTACTTTTATTTTTTTCTAGTCAAACTACTTAGACTTCGGAGTCACCTAGTGCAG	8740 fluorescence intensity (a.u.)
ATTGGTCGTCTTGCTGAGCTCTCGTACTTGGATCTCTCTACGGAGTCACCTAGTGCAG	11100 fluorescence intensity (a.u.)
AAATGTGCTAAAAAGTCAACGGTGTCAAACATTTCGAAATCGGAGTCACCTAGTGCAG	16400 fluorescence intensity (a.u.)
ACCTGACGGCCCAACCAGGCGACCGCTCTCTCCGTTTTCCCGGAGTCACCTAGTGCAG	8070 fluorescence intensity (a.u.)
CGTTGACTTTTTAGCACATGTTTGACCGTTCGTCTTATTCCGGAGTCACCTAGTGCAG	29000 fluorescence intensity (a.u.)
GGTTGGTTTCTTTGTTTTTCTCTTATATTTACACTATATTCGGAGTCACCTAGTGCAG	23800 fluorescence intensity (a.u.)
GACGCCGTTGATTTTTTCTCACATGTTTGACCATTCGTCTCGGAGTCACCTAGTGCAG	18000 fluorescence intensity (a.u.)
ACATCCCCGACCCGCCCCGCCTCACCGGTCATTCGCAGCCCGGAGTCACCTAGTGCAG	9440 fluorescence intensity (a.u.)
TCCCTCCATCCCAAAATGTTATCTTTGACGTCGTTGACTTCGGAGTCACCTAGTGCAG	10900 fluorescence intensity (a.u.)
TATTTTAGTGCAAGGGGCGGGCGGGCGCGGTAGAAGTCAACGGAGTCACCTAGTGCAG	18200 fluorescence intensity (a.u.)
GGGGATCAGGAGGGATGGGGATTGGGGAGACGAGTGGATGCGGAGTCACCTAGTGCAG	8330 fluorescence intensity (a.u.)
TACTACTGTACTACTCTCAGTCTCTCGGCTTCTAGACTAGCGGAGTCACCTAGTGCAG	8600 fluorescence intensity (a.u.)
AAGTTATAAGATGTTTTGACTTTGGTCAAAGTCAAACTGCCGGAGTCACCTAGTGCAG	14600 fluorescence intensity (a.u.)
TCAAAACGGCCCACTCGCCGCCCGCCACGTGTCCGACCCGCGGAGTCACCTAGTGCAG	8920 fluorescence intensity (a.u.)
TTACATTTTAGGACATATATTTGGGGAGCTTCTTGGCTGTCGGAGTCACCTAGTGCAG	10800 fluorescence intensity (a.u.)
CCGTCCGCCATTGCAGCTTCGTTGTTCTGTACCTTCTTGCCGGAGTCACCTAGTGCAG	10900 fluorescence intensity (a.u.)
CCGCGATCTGTTTCGTCCAGCTTAATTTGTTGCTGTTCTGCGGAGTCACCTAGTGCAG	11300 fluorescence intensity (a.u.)
